Data from PubChem BioAssay (NCATS).
Results filed as inconclusive are left out. Values without a mark were called inactive. The call rests on the fitted dose curve; in most records, active means well fitted inhibition curve with a large enough effect; inconclusive means small, poorly fitted or top-dose-only effect; inactive means no such curve, though single readings can be large or run the other way.

What follows are compounds tested against Retinaldehyde dehydrogenase 3 (Homo sapiens) (UniProt P47895) (assay: qHTS for Inhibitors of the Aldehyde Dehydrogenase Family (ALDH1A3) Primary screen (AID 2061315;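 further: plate controls were DMSO vehicle for no effect and reference inhibitor for full effect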)). Settings: ALDH inhibition qHTS; series mostly up to 56 µM; activity change, negative = inhibition: at the top concentration.

Row | Compound | activity change, negative = inhibition
1 | CCN1C(=O)c2ccccc2C1Nc1ccc(OCCN2CCCCC2)cc1 (configuration not stated) | -16.2%
2 | CC(C)=CCC/C(C)=C/CO[C@@H]1O[C@H](CO)[C@@H](OC(=O)/C=C/c2ccc(O)cc2)[C@H](O[C@@H]2O[C@@H](C)[C@H](O)[C@@H](O)[C@H]2O)[C@H]1O | -1.3% [at 16.9 µM]
3 | C[C@@H]1O[C@@H](O[C@H]2[C@H](O)[C@@H](O[C@@H]3O[C@H](CO)[C@@H](O)[C@H](O[C@@H]4O[C@H](CO)[C@@H](O)[C@H](O)[C@H]4O)[C@H]3O)[C@H](O[C@H]3CC[C@@]4(C)C(=CC[C@@H]5C4CC[C@@]4(C)C5C[C@@H]5OC6(CC[C@@](C)(CO[C@@H]7O[C@H](CO)[C@@H](O)[C@H](O)[C@H]7O)O6)[C@@H](C)[C@@H]54)C3)O[C@@H]2CO)[C@H](O)[C@H](O)[C@H]1O (some centres not stated) | 9.26% [at 11.2 µM]
4 | C=C1[C@H](OC(C)=O)[C@H]2[C@@H](OC(C)=O)[C@](C)(OC(C)=O)C[C@]2(OC(C)=O)C(=O)[C@H](C)/C=C/C(C)(C)C(=O)[C@H](OC(=O)C(C)C)[C@H]1OC(C)=O | 1.41% [at 16.9 µM]
5 | C=C1CC[C@@H](O)[C@]2(C)C[C@H]3OC(=O)C(=C)[C@H]3CC12 (some centres not stated) | 8.77%
6 | C/C1=C\C[C@H](O[C@@H]2O[C@H](CO)[C@@H](O)[C@H](O)[C@H]2O)/C(C)=C/[C@H]2OC(=O)[C@H](C)[C@@H]2CC1 | 4.89% [at 28 µM]
7 | C/C=C(/C)C(=O)O[C@H]1C[C@]2(C)O[C@@H]2[C@@H](OC(C)=O)[C@@]2(C)CC[C@@](O)(C(C)C)[C@H]12 | -6.64%
8 | CC(=O)/C=C/C1(O)C(C)CC(O[C@@H]2O[C@H](CO)[C@@H](O)[C@H](O)[C@H]2O)CC1(C)C (some centres not stated) | -9.5% [at 28 µM]
9 | CCN1C(C)(C)CC(Oc2ccc(C(=O)Nc3ccc(NC(=O)Nc4cc(C(C)(C)C)on4)cc3)nc2)CC1(C)C | -0.521%
10 | OC[C@H]1O[C@@H](Oc2cc(O)c3c(c2)O[C@@H](c2ccc(O)cc2)[C@H](O)C3)[C@H](O)[C@@H](O)[C@@H]1O | -12% [at 28 µM]
11 | Cn1c(=O)c(F)c(Nc2ccc(I)cc2F)c2c(=O)n(CC(O)CO)cnc21 (configuration not stated) | 5.35%
12 | O=C(O)CCc1cc2ccoc2cc1O[C@@H]1O[C@H](CO)[C@@H](O)[C@H](O)[C@H]1O | 10.2%
